Assay outcomes deposited in PubChem by several laboratories.
In the library only some 1.3% were active in any assay of this set; here they are far more common.
KLK7 zymogen act – activators of human kallikrein-7 zymogen | P49862 | hit rate 0.9% among 370,000 | activation, % at 7 µM | AID 652039 | purified proKLK7, EDANS-DABCYL substrate fluorescence; 100% is mature enzyme control, 0% vehicle;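 active means activation above the mean of all tested compounds plus 3 SD, computed per campaign excluding outliers beyond control limits, cut at about 13% in these data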
HIF activator – HIF pathway transcriptional activation. activation, % at 7.5 µM (by protocol). hit rate 0.32% among 300,000. AID 1910. U2OS HRE-luciferase reporter, luminescence; normalized: DMSO 0%, desferrioxamine 100%;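 active means mean activation of at least 10% of the iron chelator positive control signal, with at least half of replicates also reaching 10%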
NPR1 activator – GC-A (human) enzyme activation | activation, % at 10 µM | P16066 | hit rate 0.14% among 370,000 | HEK293 GC-A cells, cGMP TR-FRET, EC30 ANP; 0% at EC30 ANP, 100% saturating ANP | AID 1671463; in the data active means activation above about 40%
GC-B act – GC-B (human) receptor activation. AID 1920062. HEK293-GC-B cells, CNP EC30, cGMP TR-FRET; 0% at EC30 CNP, 100% saturating CNP. activation, % at 10 µM. hit rate 0.11% among 370,000. P20594;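 active means activation at 10 µM reaching about 35% in either raw or pattern-adjusted values, limit read from the data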
Target sequence (P20594 whole entry, looked up): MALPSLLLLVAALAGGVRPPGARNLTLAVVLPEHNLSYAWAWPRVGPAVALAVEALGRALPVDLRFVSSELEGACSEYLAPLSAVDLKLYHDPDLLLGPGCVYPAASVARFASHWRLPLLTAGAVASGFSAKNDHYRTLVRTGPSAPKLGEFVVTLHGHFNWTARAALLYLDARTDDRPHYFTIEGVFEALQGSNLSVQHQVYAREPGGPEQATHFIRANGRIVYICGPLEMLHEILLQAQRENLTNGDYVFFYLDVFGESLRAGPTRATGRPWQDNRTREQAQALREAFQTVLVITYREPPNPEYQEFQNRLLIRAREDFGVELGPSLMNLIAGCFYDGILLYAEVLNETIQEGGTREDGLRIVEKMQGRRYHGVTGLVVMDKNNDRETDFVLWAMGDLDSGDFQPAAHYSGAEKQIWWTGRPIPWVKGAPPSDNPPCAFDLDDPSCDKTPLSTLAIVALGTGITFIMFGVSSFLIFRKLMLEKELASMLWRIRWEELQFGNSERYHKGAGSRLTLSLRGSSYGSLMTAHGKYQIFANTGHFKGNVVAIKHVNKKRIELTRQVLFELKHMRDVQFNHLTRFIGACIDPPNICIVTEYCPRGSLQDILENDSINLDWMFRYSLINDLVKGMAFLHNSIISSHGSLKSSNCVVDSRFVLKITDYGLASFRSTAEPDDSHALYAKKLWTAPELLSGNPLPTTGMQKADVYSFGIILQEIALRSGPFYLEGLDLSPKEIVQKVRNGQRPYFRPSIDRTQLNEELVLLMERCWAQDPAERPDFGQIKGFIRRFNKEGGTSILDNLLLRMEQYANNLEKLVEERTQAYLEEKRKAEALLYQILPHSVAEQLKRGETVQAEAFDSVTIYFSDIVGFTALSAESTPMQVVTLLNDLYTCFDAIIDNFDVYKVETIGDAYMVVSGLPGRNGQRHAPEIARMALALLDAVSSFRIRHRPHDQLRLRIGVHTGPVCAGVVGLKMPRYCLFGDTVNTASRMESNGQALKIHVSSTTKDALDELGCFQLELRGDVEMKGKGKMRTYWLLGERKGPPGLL
proKLK7 act conf – proKLK7 activation, confirmation | shares compounds with KLK7 zymogen act | purified proKLK7, EDANS-DABCYL substrate fluorescence; scaled: vehicle 0, mature enzyme 100 | activation, % at 7 µM | hit rate 68% among 3,200 | AID 686949;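 active means activation, as change over the incubation, above the mean of all tested compounds plus 3 SD, cut at about 13% in these data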
EDANS interfere – fluorescence interference counter-screen for KLK7 activators. shares compounds with KLK7 zymogen act. EDANS-DABCYL substrate fluorescence interference, no enzyme, 4 h; solvent 0%, active enzyme control 100%. activation, % at 7 µM. hit rate 80% among 3,200;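 active means activation above the all-compound mean plus 3 SD, ignoring values outside control-based bounds, cut at about 4.8% in these data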;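 further: value is the 4 h activation minus the activation read at time zero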
EDANS interf – counter-screen for kallikrein-7 activators: EDANS-DABCYL interference, dose response | shares compounds with KLK7 zymogen act | EDANS-DABCYL peptide fluorescence interference, no enzyme | EC50, µM | hit rate 20% among 250;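 active means compounds that raise the fluorescence signal in this interference counterscreen, with EC50 at or below 10 µM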;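 further: intact quenched peptide substrate alone read at 355 nm excitation and 520 nm emission; signal is fluorescence gain from T0 to T4 after four hours at room temperature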
Each line names hits and unclear results; the compound was inactive in the other large screens (follow-up assays come after a bar, where shown).

O=C1Nc2ccc(S(=O)(=O)NCCC3=CCCCC3)c3cccc1c23	KLK7 zymogen act 18.0 | proKLK7 act conf inactive | EDANS interfere 19.1
O=C(COc1cccc2ccccc12)Nc1cc(Cl)ccc1C(=O)O	none
Cc1cc(=O)oc2c3c(cc(OCC(=O)NCc4ccccc4)c12)OC(C)(C)CC3	none
CC1(C)CC(=O)c2cc(OCC(=O)NCCCN3CCN(c4ccccc4F)CC3)ccc2O1	KLK7 zymogen act 18 | proKLK7 act conf 17 | EDANS interfere 21
CC(C)N(C(=O)[C@H]1CC(CC(=O)NCc2ccco2)C(=O)N2CCc3c([nH]c4ccccc34)[C@]12C)C(C)C (stereo not given in full)	none (no result: HIF activator)
COC(=O)[C@]12C[C@H](CC(=O)NCCCN3CCCC3=O)C(=O)N(Cc3ccco3)C1=C[C@H](C(C)(C)C)O[C@@H]2C	none (no result: HIF activator)
O=c1c(-c2ccc(Cl)cc2)coc2c(CN3CCOCC3)c(O)ccc12	KLK7 zymogen act 19 | proKLK7 act conf 21 | EDANS interfere 23
Cc1cccc2c(C(=O)O)c3cccc(C)c3nc12	KLK7 zymogen act 28 | proKLK7 act conf 49 | EDANS interfere 42 | EDANS interf inactive
COc1cc2c(cc1/C=C/C(=O)O)OC(C)C2 (stereo not given)	KLK7 zymogen act 63.9 | proKLK7 act conf 64.4 | EDANS interfere 74.0
C[C@H](O)[C@@H]1CN2CCc3c([nH]c4ccccc34)[C@@H]2C[C@@H]1N(C)C(=S)NCCc1ccccc1	KLK7 zymogen act 39 (no result: HIF activator) | proKLK7 act conf inactive | EDANS interfere inactive
CCNC(=O)N(C)[C@H]1C[C@H]2c3[nH]c4cccc(-c5cccc(F)c5)c4c3CCN2C(=O)[C@H]1[C@H](C)O	none (no result: HIF activator)
COc1cc(N/C(N)=N/c2nc(C)cc(C)n2)cc(OC)c1	KLK7 zymogen act 14 | proKLK7 act conf inactive | EDANS interfere inactive
COC(=O)[C@]12C[C@H](CC(=O)N3CCSCC3)C(=O)N(CCc3ccc(OC)c(OC)c3)C1=C[C@H](C1CCCC1)O[C@@H]2C	none (no result: HIF activator)
CCOC(=O)N1CCN(C(=O)C[C@H]2C[C@@]3(C(=O)OC)C(=C[C@H](C(C)C)O[C@@H]3C3CC3)N(Cc3ccc4c(c3)OCO4)C2=O)CC1	none (no result: HIF activator)
CCC[C@@H](/C=C/C(=O)OC(C)(C)C)Sc1ccc(OC)cc1	none (no result: HIF activator)
CCCC(=O)Nc1c(-c2ccc(OC)cc2)c(=O)c2ccccc2n1C	KLK7 zymogen act 17 | proKLK7 act conf 20 | EDANS interfere 17 | EDANS interf inactive
CC(=O)N1CCc2cc3nc(C)cc(C)c3cc21	KLK7 zymogen act 25.5 | proKLK7 act conf inactive | EDANS interfere inactive
C[C@@H]1COc2cc(Br)ccc2S(=O)(=O)N1Cc1cn(Cc2ccc(F)cc2)nn1	none (no result: HIF activator)
CCCCc1ccc2nc(NC(=O)c3ccco3)sc2c1	none (no result: KLK7 zymogen act, HIF activator)
Cc1cccc(Nc2c(-c3ccc(O)cc3)nc3ncccn23)c1	none
Cc1cccc2c1-c1sc(C(=O)NCCCN3CCCC(C)C3)cc1CO2 (stereo not given)	KLK7 zymogen act 48 | proKLK7 act conf 62 | EDANS interfere 70
N=C1/C(=C\c2coc3ccccc3c2=O)C(=O)N=C2SC=CN12	KLK7 zymogen act 23 | proKLK7 act conf 33 | EDANS interfere 32
COc1ccc(-c2c(C)c3ccc(O)cc3oc2=O)cc1OC	KLK7 zymogen act 36 | proKLK7 act conf 69 | EDANS interfere 74
COc1ccc(Cn2ccc3ccc(-c4ccc5ccn(C(=O)c6ccc(C)cc6)c5c4)cc32)cc1	none (no result: HIF activator)
Nn1c(SCc2cccc3ccccc23)nnc1-c1cc(-c2ccc(Cl)cc2)n[nH]1	none (no result: HIF activator)
O=C(/C=C/c1ccc2c(c1)OCO2)Nc1nc(-c2ccccc2)cs1	none
CC(C)OCCOc1ccc2oc(-c3ccco3)cc(=O)c2c1	KLK7 zymogen act 24.1 | proKLK7 act conf 37.3 | EDANS interfere inactive | EDANS interf inactive
CC(=O)Nc1cccc(Nc2nc(-c3ccccc3)nc3ccccc23)c1	KLK7 zymogen act 18.9 | proKLK7 act conf inactive | EDANS interfere 7.8
COc1ccc2c(c1)C[C@@H]1CC(C)(C)CN1S2(=O)=O	none (no result: KLK7 zymogen act, HIF activator)
O=C(NCCCc1ccccc1)C1CCN(c2nc(-c3ccc(Br)cc3)cs2)CC1	none (no result: KLK7 zymogen act, HIF activator)
Cc1ccc(Nc2c(-c3ccc(N4CCOCC4)cc3)nc3cnccn23)cc1	none
C[C@H](O)[C@@H]1CN2CCc3c([nH]c4ccccc34)[C@@H]2C[C@@H]1N(C)C(=O)Nc1cccc2ccccc12	none (no result: HIF activator)
COc1ccc(NC(=O)CSc2nnc(-c3n[nH]c4c3CCC4)n2N)cc1	none (no result: HIF activator)
CCCCc1ccc2nc(NC(=O)c3ccc(Br)o3)sc2c1	none (no result: KLK7 zymogen act, HIF activator)
COc1cc(-c2ccc3oc(-c4ccsc4)c(C#CC4(O)CCCCC4)c3c2)cc(OC)c1OC	KLK7 zymogen act 12.8 | proKLK7 act conf inactive | EDANS interfere 9.6
Cc1ccc(Cn2cccc2/C=C2/C(=N)N3C=CSC3=NC2=O)cc1	none
CC(C)n1c(=N)c(C(=O)NCCc2ccccc2)cc2c(=O)n3ccccc3nc21	KLK7 zymogen act 134 | proKLK7 act conf inactive | EDANS interfere inactive
COc1ccc(N2CCN(CCNS(=O)(=O)c3ccccc3[N+](=O)[O-])CC2)cc1	none (no result: HIF activator)
Cc1cccc(-c2cnc3cccnn23)c1	KLK7 zymogen act 34 (no result: HIF activator) | proKLK7 act conf 27 | EDANS interfere 35
N=c1c(C(=O)NCc2ccccc2)cc2c(=O)n3ccccc3nc2n1Cc1ccco1	none
Oc1ccc(Br)cc1-c1nc2cnccn2c1NC1CCCCC1	none
O=C1/C(=C/c2ccc(O)c(O)c2)Oc2cc(O)ccc21	KLK7 zymogen act 45.2 (no result: HIF activator) | proKLK7 act conf 109.0 | EDANS interfere 118.5
CC(=O)Nc1ccc2nc3ccccc3nc2c1	KLK7 zymogen act 43.3 | proKLK7 act conf 45.5 | EDANS interfere 42.5
CCOC(=O)[C@@H](NC(=O)[C@@H]1CC=C[C@@H]2CCN(Cc3ccc(Cl)cc3)C(=O)[C@@H]21)C(C)C	none (no result: KLK7 zymogen act, HIF activator)
O=C1C2C(c3ccccc3)=NN(c3ccccc3)C2C(=O)N1c1ccccc1 (stereo not given)	KLK7 zymogen act 14.5 | proKLK7 act conf 13.2 | EDANS interfere 18.0
COc1cccc(NC(=O)CSc2nc3c(sc4ccccc43)c(=O)n2CCN(C)C)c1	KLK7 zymogen act 14.4 | proKLK7 act conf inactive | EDANS interfere inactive
COC(=O)[C@]12C[C@H](CC(=O)N3CCN(C(=O)c4ccco4)CC3)C(=O)N(Cc3ccc(Cl)cc3Cl)C1=C[C@H](C(C)C)O[C@@H]2C1CC1	none (no result: HIF activator)
Cc1ccsc1/C=C1\Oc2cc(O)ccc2C1=O	KLK7 zymogen act 15.0 (no result: HIF activator) | proKLK7 act conf 21.2 | EDANS interfere 24.1
c1ccc(-c2cccc3[nH]cc(-c4ccccc4)c23)cc1	none (no result: HIF activator)
